Laboratory results as given in PubChem BioAssay (Tox21).
Unmarked numbers belong to inactive results. Results filed as inconclusive are left out. Entries that show only a call come without a potency. Activity calls are given as the source filed them. Unless noted, calls follow the shape of the dose curve; as a rule, active = well fitted curve in the direction sought with a large enough effect in the repeat runs; inconclusive = weak or mixed curves; inactive = no such curve, though single readings can be large; an effect the other way counts as inactive or inconclusive.

Columns and labels:
[1] = qHTS assay for small molecule agonists of the p53 signaling pathway (AID 651631; calls by dose curve; also: nearly all actives have a fitted effect of over 15% in size)
In short: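 Readout was fluorescence from the LiveBLAzer FRET substrate, applied for 2 h at room temperature after 16 h compound exposure at 37 °C. Cells were the p53RE-bla HCT-116 line, with beta-lactamase driven by p53 response elements.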

[2] = qHTS assay for small molecules that induce genotoxicity in human embryonic kidney cells expressing luciferase-tagged ATAD5 (AID 651632); also: nearly all actives have a fitted effect of over 15% in size
In short: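 Reporter cells (HEK293T) express luciferase-tagged ATAD5, a protein that accumulates after DNA damage. Treat 16 hr at 37C/5% CO2, add Amplite, wait 30 min at RT, and read luminescence.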

[3] = qHTS assay for small molecules that induce genotoxicity in human embryonic kidney cells expressing luciferase-tagged ATAD5 - cell viability (AID 651634; calls by dose curve; also: nearly all actives have a fitted effect of over 25% in size)
In short: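 Seeding of 2,000 HEK293T ATAD5-luciferase cells per well preceded pin-tool compound transfer. Plates sat 15.5 hr at 37C under 5% CO2, then fluorescence was read after 30 min with CellTiter-Fluor.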

[4] = qHTS assay for small molecule disruptors of the mitochondrial membrane potential - cell viability (AID 720634; calls by dose curve;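 also: human HepG2 liver cancer cells; series mostly up to about 83 µM; nearly all actives have a fitted effect of over 20% in size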)
In short: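 Measuring cytotoxicity alongside mitochondrial potential, the screen quantified ATP by luminescence in HepG2 cells after 1 hr compound incubation and a 30 min room-temperature CellTiter-Glo step.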

[5] = qHTS assay for small molecule disruptors of the mitochondrial membrane potential (AID 720635); also: potency is read from the fitted curve at half-maximal effect
In short: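 HepG2 cells exposed to compound 1 hr at 37C, then Mito-MPS dye 30 min. Ratio read of aggregate (540/590 nm) versus monomer (490/535 nm) fluorescence.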

[6] = qHTS assay to test for compound auto fluorescence at 590 nm (red) in HepG2 cells (AID 720674)
In short: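 Fluorescence at 590 nm emission following 540 nm excitation was recorded from HepG2 wells one hour after compound transfer, with DMSO-only wells as vehicle and Rose Bengal sodium equivalency as the scale.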

[7] = qHTS assay to test for compound auto fluorescence at 535 nm (green) in HepG2 cells (AID 720675)
[8] = qHTS assay to test for compound auto fluorescence at 460 nm (blue) in HEK293 cells (AID 720678)
In short: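 After cell attachment (4-5 hr, 37C), compounds were pinned onto HEK293 monolayers in 10% dialyzed FBS medium. The blue channel (405/460 nm) was read following overnight culture. Equivalency was calculated against triamterene.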

[9] = qHTS assay to test for compound auto fluorescence at 590 nm (red) in HEK293 cells (AID 720679)
In short: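 Plates of HEK293 cells (10% dialyzed FBS) are treated with 23 nL compound or DMSO vehicle after a 4-5 hr attachment period, incubated overnight at 37C, and read for red fluorescence at 540/590nm.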

[10] = qHTS assay for small molecule agonists of the p53 signaling pathway - cell viability (AID 651633; calls by dose curve; also: series mostly up to about 83 µM; nearly all actives have a fitted effect of over 30% in size)
In short: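 p53RE-bla cells were treated with compound for 16 hours at 37 C. Cytotoxicity was then measured as CellTiter-Glo luminescence after 30 min at room temperature.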

Compound | outcome [1] | outcome [2] | Potency [3] | outcome [4] | Potency [5] | outcome [6] | outcome [7] | outcome [8] | outcome [9] | outcome [10] | fluorescence, relative to Rose Bengal [6] | fluorescence, % of fluorescein control [7] | fluorescence, % of triamterene [8] | fluorescence, % of fluorescent control [9]
C[Si]1(C)O[Si](C)(C)O[Si](C)(C)O[Si](C)(C)O[Si](C)(C)O1 | inactive | inactive | inactive | inactive | inactive | inactive | inactive | inactive | inactive | – | – | – | – | –
CCCC(=O)OCCC(C)CCC=C(C)C (stereo unspecified) | – | inactive | inactive | inactive | inactive | inactive | inactive | inactive | inactive | inactive | – | – | – | –
O=[N+]([O-])c1c(Cl)cc(Cl)cc1Cl | inactive | inactive | inactive | inactive | inactive | inactive | inactive | inactive | inactive | – | – | – | – | –
CC1CCc2c(N3CCC(O)CC3)c(F)cc3c(=O)c(C(=O)O)cn1c23 (stereo unspecified) | inactive | inactive | inactive | inactive | – | inactive | inactive | inactive | inactive | – | – | – | – | –
O=C[O][Al]([O]C=O)[O]C=O | inactive | – | – | inactive | – | inactive | inactive | inactive | inactive | inactive | – | – | – | –
CC(=O)CC(=O)Nc1ccc(C)cc1C | inactive | inactive | inactive | inactive | – | inactive | inactive | inactive | inactive | – | – | – | – | –
C[C@@H](O)C(=O)O | inactive | inactive | – | inactive | – | inactive | inactive | inactive | inactive | – | – | – | – | –
CCOc1cccc(N)c1 | inactive | inactive | inactive | inactive | inactive | inactive | inactive | inactive | inactive | – | – | – | – | –
Cn1nnc2c(C(N)=O)ncn2c1=O | inactive | inactive | inactive | inactive | inactive | inactive | inactive | inactive | inactive | – | – | – | – | –
CC(CO)(CO)CO | inactive | inactive | inactive | inactive | inactive | inactive | inactive | inactive | inactive | – | – | – | – | –
c1ccc(B(c2ccccc2)c2ccccc2)cc1 | inactive | – | inactive | – | 61.1 µM (active) | inactive | inactive | inactive | inactive | – | – | – | – | –
CCCCC1CCC(O)CC1 (stereo unspecified) | inactive | inactive | – | inactive | inactive | inactive | inactive | inactive | inactive | – | – | – | – | –
Cc1ccc2c(c1)C(=O)c1ccccc1C2=O | inactive | – | inactive | – | 6.09 µM (active) | inactive | inactive | inactive | inactive | inactive | – | – | – | –
NCCOCCN | inactive | inactive | inactive | inactive | – | inactive | inactive | inactive | inactive | – | – | – | – | –
C=CC(=O)OCC1CCCO1 (stereo unspecified) | inactive | inactive | inactive | inactive | – | inactive | inactive | inactive | inactive | – | – | – | – | –
CC(C)=CCC[C@@](C)(O)[C@H]1CC=C(C)CC1 | inactive | inactive | inactive | inactive | inactive | inactive | inactive | inactive | inactive | – | – | – | – | –
C[C@]12CCC(=O)C=C1CC[C@H]1[C@@H]3CC[C@](O)(C(=O)CO)[C@@]3(C)C[C@H](O)[C@@]12F | – | inactive | inactive | inactive | inactive | inactive | inactive | inactive | inactive | inactive | – | – | – | –
CC(O)CC(C)O (stereo unspecified) | – | inactive | inactive | inactive | – | inactive | inactive | inactive | inactive | inactive | – | – | – | –
Cc1c(C(=O)c2c[nH]n(C)c2=O)ccc(S(C)(=O)=O)c1C1=NOCC1 | – | inactive | inactive | inactive | – | inactive | inactive | inactive | inactive | inactive | – | – | – | –
CC(S)C(C)S (stereo unspecified) | – | inactive | inactive | inactive | inactive | inactive | inactive | inactive | inactive | inactive | – | – | – | –

Compound | outcome [1] | outcome [2] | Potency [3] | outcome [4] | Potency [5] | outcome [6] | outcome [7] | outcome [8] | outcome [9] | outcome [10] | fluorescence, relative to Rose Bengal [6] | fluorescence, % of fluorescein control [7] | fluorescence, % of triamterene [8] | fluorescence, % of fluorescent control [9]
C/C=C(\C)C(C)=O | – | inactive | inactive | inactive | – | inactive | inactive | inactive | inactive | inactive | – | – | – | –
Cc1c(Cl)cccc1Cl | – | inactive | inactive | inactive | – | inactive | inactive | inactive | inactive | inactive | – | – | – | –
CC1(C)O[C@H]2CC(=O)OC[C@]23[C@H]2CC[C@@]4(C)[C@H](c5ccoc5)OC(=O)[C@H]5O[C@]54[C@]2(C)C(=O)C[C@@H]13 | – | inactive | inactive | inactive | inactive | inactive | inactive | inactive | inactive | inactive | – | – | – | –
Fc1ccccc1 | – | inactive | inactive | inactive | – | inactive | inactive | inactive | inactive | inactive | – | – | – | –
COc1ccc(CCO)cc1 | – | inactive | inactive | inactive | – | inactive | inactive | inactive | inactive | inactive | – | – | – | –
CC(C)[C@H]1CC[C@H](C)C[C@@H]1O | – | inactive | – | inactive | inactive | inactive | inactive | inactive | inactive | inactive | – | – | – | –
CO[Si](CCCn1c(=O)n(CCC[Si](OC)(OC)OC)c(=O)n(CCC[Si](OC)(OC)OC)c1=O)(OC)OC | – | inactive | inactive | inactive | inactive | inactive | inactive | inactive | inactive | inactive | – | – | – | –
Cn1c(=O)c2c(ncn2CCO)n(C)c1=O | – | inactive | inactive | inactive | inactive | inactive | inactive | inactive | inactive | inactive | – | – | – | –
CCCCCC(C)O (stereo unspecified) | – | inactive | inactive | inactive | inactive | inactive | inactive | inactive | inactive | inactive | – | – | – | –
CO[C@@]1(NC(=O)Cc2cccs2)C(=O)N2C(C(=O)O)=C(COC(N)=O)CS[C@@H]21 | – | inactive | inactive | inactive | inactive | inactive | inactive | inactive | inactive | inactive | – | – | – | –
O=C(O)CNC(=O)CNC(=O)CNC(=O)CSC(=O)c1ccccc1 | – | inactive | inactive | inactive | inactive | inactive | inactive | inactive | inactive | inactive | – | – | – | –
CN(C)C(C)(C)CO | – | inactive | inactive | inactive | inactive | inactive | inactive | inactive | inactive | inactive | – | – | – | –
ONc1ccccc1 | – | inactive | inactive | inactive | – | inactive | inactive | inactive | inactive | inactive | – | – | – | –
C=Cc1ccc(C(C)(C)C)cc1 | – | inactive | inactive | inactive | – | inactive | inactive | inactive | inactive | inactive | – | – | – | –
C=C(C)[C@@H]1CC=C(C)C(=O)C1 | – | inactive | inactive | inactive | – | inactive | inactive | inactive | inactive | inactive | – | – | – | –
CC(C)Cn1cnc2c1c(=O)n(C)c(=O)n2C | – | inactive | inactive | inactive | inactive | inactive | inactive | inactive | inactive | inactive | – | – | – | –
CN1C[C@@H]2C[C@H]1CN2c1cc2c(cc1F)c(=O)c(C(=O)O)cn2C1CC1 | – | inactive | inactive | inactive | – | inactive | inactive | inactive | inactive | inactive | – | – | – | –
Cc1ccc(N)cc1S(=O)(=O)O | – | inactive | inactive | inactive | – | inactive | inactive | inactive | inactive | inactive | – | – | – | –
Cc1ccc(C(=O)O)cc1[N+](=O)[O-] | – | inactive | inactive | inactive | inactive | inactive | inactive | inactive | inactive | inactive | – | – | – | –
CC1(C)CC(OC(=O)CCCCCCCCC(=O)OC2CC(C)(C)NC(C)(C)C2)CC(C)(C)N1 | – | inactive | inactive | inactive | 2.96 µM (active) | – | – | – | – | inactive | 0.031% [at 18.6 µM] | -0.0628% [at 18.6 µM] | -0.0282% [at 18.6 µM] | 0.252% [at 18.6 µM]
